Structures are written as SMILES. Inconclusive results are not listed. Active and inactive are the calls of the source. Calls follow the shape of the dose curve; as a rule, active = well fitted inhibition curve with a large enough effect; inconclusive = small, poorly fitted or top-dose-only effect; inactive = flat fitted curve, though single readings scatter.

For the assay, the target named is Calcium and integrin-binding protein 1 (Homo sapiens) (UniProt Q99828). Description: Primary qHTS for Identification of Calcium Integrin Binding Protein 1 (CIB1) Competitor (AID 1508620). Also: top concentration of the series differs between compounds. As to conditions: CIB1-GST / FITC-alphaIIb peptide fluorescence polarization; series mostly up to 57.7 µM. The method in brief: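 Fluorescence polarization competition: GST-tagged CIB1 (1 uM final) preincubated with compound 15 min at room temperature, then FITC-labelled alphaIIb peptide (100 nM final) added. After 15 min at room temperature, polarization read at Ex 480/Em 540.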
Chain of Calcium and integrin-binding protein 1 (Homo sapiens) (Q99828 whole entry, looked up): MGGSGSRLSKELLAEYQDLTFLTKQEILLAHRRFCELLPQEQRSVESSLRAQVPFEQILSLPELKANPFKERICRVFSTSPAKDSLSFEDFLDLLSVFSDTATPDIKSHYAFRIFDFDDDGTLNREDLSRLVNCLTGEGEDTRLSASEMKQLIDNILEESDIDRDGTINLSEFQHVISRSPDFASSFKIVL
Consider `CN1c2cc(O)c(N=NC(N)=O)cc2CC1S(=O)(=O)O` (stereo not drawn), for which the result was inactive.
Consider `CN(C)CCCN=c1c2ccccc2n(C)c2[nH]c(=O)n(C)c(=O)c12`, for which the outcome was inactive.
Turning to `Clc1ccc2ncc(-c3cccc(NC4CNC4)n3)n2c1`, the result was inactive.
On to `CCCCCN(CCC12CC3CC(CC(C3)C1)C2)C(=O)NCCCc1ccncc1`, for which the result was inactive.
Regarding `O=C(c1cncc(Br)c1)N1CCC(N2CCCC2)CC1`, the outcome was inactive.
To `O=C(NC1CCNCC1)c1[nH]ncc1NC(=O)c1c(Cl)cccc1Cl` belongs “inactive”; to `O=C(NCCCNc1nc(Nc2cccc(NC(=O)N3CCCC3)c2)ncc1I)c1cccs1`, “inactive”; to `CC(=O)OCC(=O)[C@@]1(O)[C@H](C)C[C@H]2[C@@H]3C=C(C)C4=Cc5c(cnn5-c5ccccc5)C[C@]4(C)[C@@H]3[C@@H](O)C[C@@]21C`, “inactive”.
To `N#Cc1c(O)c2c(-c3ccc(-c4ccccc4O)cc3)csc2[nH]c1=O` belongs “inactive”; to `O=C(O)CCCc1c[nH]c2ccccc12`, “inactive”; to `C[C@]1(CO)CN(c2cc(C(=O)Nc3ccc4c(c3)-c3c(c(C(N)=O)nn3-c3ccc(F)cc3)CC4)c(Cl)cn2)C[C@@]1(C)CO`, “inactive”.
In the case of `Cc1cn(-c2cc(NC(=O)c3ccc(C)c(Nc4nccc(-c5cccnc5)n4)c3)cc(C(F)(F)F)c2)cn1`, the outcome was inactive.
`Cn1c(CNc2ccc(C(=N)N)cc2)nc2cc(C(=O)N(CCC(=O)O)c3ccccn3)ccc21`: the outcome was inactive.
Consider `COc1ccc(OC)c(-c2nnc3ccc(-c4ccc(OC)c(O[C@@H]5CCOC5)c4)nn23)c1`, for which the outcome was inactive.
As to `Cc1ccc(S(=O)(=O)Nc2cc(Cl)ccc2C(=O)Nc2nc(-c3ccccc3)cs2)cc1`, the outcome was inactive.
Consider `O=C(NCCS(=O)(=O)c1ccc(C(F)(F)F)cn1)c1ccc(Cl)cc1`, for which the result was inactive.
For `Cc1nc(N)ncc1-c1nc(N2CCOCC2)c2sc(C(C)(C)O)cc2n1`, the result was inactive.
`CC(=O)Nc1nc(C)c(-c2ccc(Cl)c(S(=O)(=O)NCCO)c2)s1`: the outcome was inactive.
For `Cc1ccc(-c2ncn(-c3ccc(Nc4nccc(-c5cccc(N6CCOCC6)c5)n4)cc3)n2)cn1`, the result was inactive.
Consider `COC(=O)Nc1ccc(-c2nc(N3CCOCC3)c3cnn(C4CCN(Cc5cccnc5)CC4)c3n2)cc1`, for which the outcome was inactive.
As to `Cn1c(=O)n(-c2ccc(C(C)(C)C#N)cc2)c2c3cc(-c4cnc5ccccc5c4)ccc3ncc21`, the result was inactive.
In the case of `O=C(CCCCCCC(=O)Nc1ccc([C@H]2O[C@@H](CSc3nc(-c4ccccc4)c(-c4ccccc4)o3)C[C@@H](c3ccc(CO)cc3)O2)cc1)NO`, the outcome was inactive.
Take `CCCCCCCCCC(=O)N[C@@H](Cc1c[nH]c2ccccc12)C(=O)N[C@H](CC(N)=O)C(=O)N[C@@H](CC(=O)O)C(=O)N[C@@H]1C(=O)NCC(=O)N[C@@H](CCCN)C(=O)N[C@@H](CC(=O)O)C(=O)N[C@H](C)C(=O)N[C@@H](CC(=O)O)C(=O)NCC(=O)N[C@H](CO)C(=O)N[C@@H]([C@@H](C)CC(=O)O)C(=O)N[C@@H](CC(=O)c2ccccc2N)C(=O)O[C@@H]1C`: the outcome was inactive.

Values taken from PubChem BioAssay (NCATS).
